The target of experiment [1] is human RAR-related Orphan Receptor beta (RORb), RORB (gene 6096) (UniProt Q92753). The experiment is described as follows: ATG_RORb_TRANS: Attagene TRANS-FACTORIAL HepG2 Assay for human RAR-related Orphan Receptor beta (RORb) (AID 2283010; active = hit-call score of the fitted dose curve at least 0.9, where 1 is the maximum). The procedure, abridged: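 Multiplexed transcription-factor reporter assay: HepG2 cells transiently carrying NR-Gal4/GAL4-UAS constructs, 24 h treatment, mRNA quantified by RT-PCR plus capillary electrophoresis fluorescence; activity scored as induction over DMSO.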
Chain of human RAR-related Orphan Receptor beta (RORb), RORB (gene 6096) (Q92753 whole entry, looked up, the tested form may be a part): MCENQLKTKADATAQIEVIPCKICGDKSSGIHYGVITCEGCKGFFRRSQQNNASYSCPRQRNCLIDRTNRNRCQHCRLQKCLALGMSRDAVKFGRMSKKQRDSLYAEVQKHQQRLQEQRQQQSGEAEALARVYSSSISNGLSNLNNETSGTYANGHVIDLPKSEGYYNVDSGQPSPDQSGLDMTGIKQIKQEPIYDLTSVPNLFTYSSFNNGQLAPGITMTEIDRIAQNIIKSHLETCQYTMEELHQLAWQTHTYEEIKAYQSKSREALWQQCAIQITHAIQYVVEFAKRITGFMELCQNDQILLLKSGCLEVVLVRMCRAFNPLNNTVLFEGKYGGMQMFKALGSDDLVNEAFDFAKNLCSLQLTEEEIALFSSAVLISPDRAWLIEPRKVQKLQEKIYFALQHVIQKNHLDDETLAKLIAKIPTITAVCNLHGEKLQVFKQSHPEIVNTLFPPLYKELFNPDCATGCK

The target of experiment [2] is Retinoic acid receptor RXR-alpha (Homo sapiens) (UniProt P19793). The experiment can be described thus: ATG_RXRa_TRANS: Attagene TRANS-FACTORIAL HepG2 Assay for human Retinoid X Receptor alpha (RXRa) (AID 2283012; active = hit-call score of the fitted dose curve at least 0.9, where 1 is the maximum). The gist of the method:
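Chimeric NR-GAL4 trans-activation in HepG2, 24 h treatment; reporter transcripts quantified by fluorescence on capillary electrophoresis, analysed for upward change from DMSO.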

Read-out in experiment [3]: E-selectin (Homo sapiens) (UniProt P16581)
The experiment is described as follows: BSK_3C_Eselectin: BioMAP Diversity Plus: 3C Assay for Eselectin Biomarker Activity (AID 2283015).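 Also: cell surface E-selectin protein quantified by ELISA 24 h after dosing.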 As to conditions: primary human endothelial cells (HUVEC); actives raise or lower the signal. The gist of the method:
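ELISA read-out of E-selectin on endothelial monolayers after 24 h chemical treatment. Human umbilical vein primary cells served as the system, with DMSO defining baseline activity for bidirectional fitting.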

Read-out in experiment [4]: Interleukin-1 alpha (IL1a), IL1A (gene 3552)
The experiment is described as follows: BSK_BE3C_IL1a: BioMAP Diversity Plus: BE3C Assay for Interleukin-1 alpha (IL1a) Biomarker Activity (AID 2283016). To be noted: primary human bronchial epithelial cells; actives raise or lower the signal. The procedure, abridged:
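Measured in human lung primary bronchial epithelial cells: IL-1a by ELISA at 24 h after dosing, with bidirectional fitting against DMSO.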

Read-out in experiment [5]: Monocyte Chemoattractant Protein-1 (MCP1), CCL2 (gene 6347)
The experiment can be described thus: BSK_3C_MCP1: BioMAP Diversity Plus: 3C Assay for Monocyte Chemoattractant Protein-1 (MCP1) Biomarker Activity (AID 2283017). To be noted: primary human endothelial cells (HUVEC); actives raise or lower the signal. The gist of the method: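 ELISA read-out of MCP-1 from human umbilical vein endothelial cell cultures harvested 24 h post-dosing. Gain or loss of signal was fitted relative to DMSO.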

Read-out in experiment [6]: Monocyte Chemoattractant Protein-1 (MCP1), CCL2 (gene 6347)
The experiment is described as follows: BSK_4H_MCP1: BioMAP Diversity Plus: 4H Assay for Monocyte Chemoattractant Protein-1 (MCP1) Biomarker Activity (AID 2283018). To be noted: primary human endothelial cells (HUVEC); actives raise or lower the signal. The gist of the method: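 Primary human umbilical vein endothelium is exposed to chemical for 24 h before MCP-1 is assayed by ELISA. Concentration-response fitted bidirectionally relative to DMSO.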

Read-out in experiment [7]: Human Leukocyte Antigen - DR isotype (HLADR), HLA-DRA (gene 3122)
The experiment is described as follows: BSK_3C_HLADR: BioMAP Diversity Plus: 3C Assay for Human Leukocyte Antigen - DR isotype (HLADR) Biomarker Activity (AID 2283019).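 As to outcome: ELISA of cell-surface HLA-DR on HUVEC 24 h after dosing.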 To be noted: primary human endothelial cells (HUVEC); actives raise or lower the signal. The procedure, abridged:
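ELISA readout of surface HLA-DR on human umbilical vein endothelium, taken 24 h after chemical treatment. Gain- and loss-of-signal were both fitted relative to DMSO.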

Read-out in experiment [8]: Interleukin-8 (IL8), CXCL8 (gene 3576)
The experiment can be described thus: BSK_3C_IL8: BioMAP Diversity Plus: 3C Assay for Interleukin-8 (IL8) Biomarker Activity (AID 2283020). To be noted: primary human endothelial cells (HUVEC); actives raise or lower the signal. The gist of the method: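 Using DMSO-treated wells as the baseline, bidirectional curve fitting was applied to ELISA-measured IL-8 from human umbilical vein endothelial cultures sampled 24 h after compound addition.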

Read-out in experiment [9]: Monokine induced gamma interferon (MIG), CXCL9 (gene 4283)
The experiment can be described thus: BSK_3C_MIG: BioMAP Diversity Plus: 3C Assay for Monokine induced gamma interferon (MIG) Biomarker Activity (AID 2283021). To be noted: primary human endothelial cells (HUVEC); actives raise or lower the signal. The procedure, abridged: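 ELISA-measured MIG in dosed HUVEC 3C cultures at 24 h, analysed by bidirectional fitting with DMSO defining baseline activity.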

Experiment [10] in a line: BSK_3C_SRB: Viability Assessment in the BioMAP Diversity Plus: 3C Assay (AID 2283023).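 Also: fitted both ways against DMSO so a hit may be signal rise or drop.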 As to conditions: primary human endothelial cells (HUVEC). The gist of the method: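 Absorbance at 560 nm of sulforhodamine B-stained (0.1%) total protein served as a cytotoxicity readout in human umbilical vein endothelial cells, 24 h after chemical treatment. Signal was fitted bidirectionally relative to DMSO.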

Read-out in experiment [11]: Matrix Metallopeptidase 1 (MMP1), MMP1 (gene 4312)
The experiment can be described thus: BSK_BE3C_MMP1: BioMAP Diversity Plus: BE3C Assay for Matrix Metallopeptidase 1 (MMP1) Biomarker Activity (AID 2283024). As to conditions: primary human bronchial epithelial cells; actives raise or lower the signal. The gist of the method:
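In this multiplexed primary-cell system, human bronchial epithelium received chemicals for 24 h before an ELISA for MMP1. Values reflect bidirectional fits normalised to the DMSO baseline.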

Read-out in experiment [12]: Pselectin, SELP (gene 6403)
The experiment is described as follows: BSK_4H_Pselectin: BioMAP Diversity Plus: 4H Assay for Pselectin Biomarker Activity (AID 2283026). As to conditions: primary human endothelial cells (HUVEC); actives raise or lower the signal. The gist of the method:
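Bidirectional fits against DMSO gave the endpoint. Cells: primary human umbilical vein endothelium, chemical-treated for 24 h before ELISA detection of P-selectin.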

The nature of experiment [13]: BSK_4H_SRB: Viability Assessment in the BioMAP Diversity Plus: 4H Assay (AID 2283027).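 Also: cells exposed to compound for 24 h before staining.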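 As to AC50: curves fitted both ways versus DMSO so AC50 may be loss or gain.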 As to conditions: primary human endothelial cells (HUVEC). The gist of the method: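 Cytotoxicity readout: sulforhodamine B (0.1%) staining of total protein after 10% TCA fixation, measured at 560 nm in human umbilical vein endothelium at 24 h. DMSO set the baseline; fitting was bidirectional.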

Read-out in experiment [14]: Thrombomodulin, THBD (gene 7056)
The experiment can be described thus: BSK_3C_Thrombomodulin: BioMAP Diversity Plus: 3C Assay for Thrombomodulin Biomarker Activity (AID 2283029). As to conditions: primary human endothelial cells (HUVEC); actives raise or lower the signal. The gist of the method:
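In a multiplexed primary-cell system, human umbilical vein endothelium received chemical and was assayed 24 h later for thrombomodulin by ELISA. Parallel cultures were SRB-stained (0.1% SRB after 10% TCA fixation, read at 560 nm) to flag cytotoxicity.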

In experiment [15] the target is human RAR-related Orphan Receptor gamma (RORg), RORC (gene 6097) (UniProt P51449). The experiment is described as follows: ATG_RORg_TRANS: Attagene TRANS-FACTORIAL HepG2 Assay for human RAR-related Orphan Receptor gamma (RORg) (AID 2283011; active = hit-call score of the fitted dose curve at least 0.9, where 1 is the maximum). The gist of the method: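 First, HepG2 liver cells were transfected with GAL4-UAS-driven reporter constructs and the RORg-Gal4 fusion. Next, they were treated with chemical for 24 h. Finally, reporter mRNA was quantified by RT-PCR and capillary electrophoresis, with upward activity fitted against DMSO.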
Chain of human RAR-related Orphan Receptor gamma (RORg), RORC (gene 6097) (P51449 whole entry, looked up, the tested form may be a part): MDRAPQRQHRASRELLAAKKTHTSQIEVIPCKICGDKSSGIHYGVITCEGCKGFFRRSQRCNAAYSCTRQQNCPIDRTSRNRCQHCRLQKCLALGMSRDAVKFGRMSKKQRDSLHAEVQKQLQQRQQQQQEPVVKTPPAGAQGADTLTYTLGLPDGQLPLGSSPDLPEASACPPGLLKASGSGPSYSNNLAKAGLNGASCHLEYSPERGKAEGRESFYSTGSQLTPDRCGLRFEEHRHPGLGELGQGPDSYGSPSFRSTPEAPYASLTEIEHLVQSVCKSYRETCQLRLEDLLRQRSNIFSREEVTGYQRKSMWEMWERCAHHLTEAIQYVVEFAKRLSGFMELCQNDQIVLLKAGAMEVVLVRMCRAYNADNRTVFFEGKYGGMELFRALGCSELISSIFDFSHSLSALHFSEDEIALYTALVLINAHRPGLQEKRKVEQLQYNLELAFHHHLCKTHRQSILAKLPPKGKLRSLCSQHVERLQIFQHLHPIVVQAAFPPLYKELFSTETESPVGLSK

For experiment [16], the target named is human Retinoid X Receptor beta (RXRb), RXRB (gene 6257) (UniProt P28702). The experiment is described as follows: ATG_RXRb_TRANS: Attagene TRANS-FACTORIAL HepG2 Assay for human Retinoid X Receptor beta (RXRb) (AID 2283013; active = hit-call score of the fitted dose curve at least 0.9, where 1 is the maximum). The procedure, abridged:
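After a 24 h incubation with test chemical, transfected HepG2 cells carrying NR-Gal4 fusions and GAL4-UAS reporter transcription units yield RNA whose reporter cDNA is FAM-labelled, HpaI-cut and sized by capillary electrophoresis; increases over DMSO are scored.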

The target of experiment [17] is human Thyroid Receptor alpha (THRa1), THRA (gene 7067) (UniProt P10827). The experiment can be described thus: ATG_THRa1_TRANS: Attagene TRANS-FACTORIAL HepG2 Assay for human Thyroid Receptor alpha (THRa1) (AID 2283014; active = hit-call score of the fitted dose curve at least 0.9, where 1 is the maximum). The procedure, abridged:
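Reporter transcript induction, read by capillary electrophoresis of 6-FAM-labelled RT-PCR products, reflects activity of a transfected THRa1-Gal4 fusion in HepG2 liver cells. Cells were dosed for 24 h; activity was fitted in the positive direction against DMSO.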

In experiment [18] the target is human Vitamin D Receptor (VDR), VDR (gene 7421) (UniProt P11473). The experiment can be described thus: ATG_VDR_TRANS: Attagene TRANS-FACTORIAL HepG2 Assay for human Vitamin D Receptor (VDR) (AID 2283022; active = hit-call score of the fitted dose curve at least 0.9, where 1 is the maximum). The gist of the method:
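Steps: transfect HepG2 with GAL4-UAS-driven reporter constructs; dose compounds 24 h; isolate RNA, reverse-transcribe, PCR-amplify with 6-FAM-labelled primer extension and HpaI digestion; quantify fragments by capillary electrophoresis relative to DMSO.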

The nature of experiment [19]: BSK_3C_Vis: BioMAP Diversity Plus: 3C Assay for Morphology Visualization (AID 2283025).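 Also: fitted both ways so gain or loss versus DMSO counts.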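 As to AC50: light microscopy image of cell morphology used as background control.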 As to conditions: primary human endothelial cells (HUVEC). The gist of the method:
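Light-microscopy morphology readout, 24 h exposure, human primary umbilical vein endothelium; analysed relative to DMSO with bidirectional fitting.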

Experiment [20] can be described thus: BSK_BE3C_SRB: Viability Assessment in the BioMAP Diversity Plus: BE3C Assay (AID 2283028). As to conditions: primary human bronchial epithelial cells. The gist of the method:
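Cells (human bronchial epithelial, primary) are treated with chemicals, and after 24 h the parallel cultures are fixed in 10% TCA. These are then stained with 0.1% SRB and read at 560 nm. Gain or loss of signal is fitted relative to DMSO.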

Records with an inconclusive call do not appear. More than one record can exist for a structure, and the calls need not agree. Calls of active or inactive are those of the source. The calls were made as follows, unless noted: active = hit-call score of the fitted dose curve at least 0.9, where 1 is the maximum; inactive = score below 0.9.

Chain of E-selectin (Homo sapiens) (P16581 whole entry, looked up): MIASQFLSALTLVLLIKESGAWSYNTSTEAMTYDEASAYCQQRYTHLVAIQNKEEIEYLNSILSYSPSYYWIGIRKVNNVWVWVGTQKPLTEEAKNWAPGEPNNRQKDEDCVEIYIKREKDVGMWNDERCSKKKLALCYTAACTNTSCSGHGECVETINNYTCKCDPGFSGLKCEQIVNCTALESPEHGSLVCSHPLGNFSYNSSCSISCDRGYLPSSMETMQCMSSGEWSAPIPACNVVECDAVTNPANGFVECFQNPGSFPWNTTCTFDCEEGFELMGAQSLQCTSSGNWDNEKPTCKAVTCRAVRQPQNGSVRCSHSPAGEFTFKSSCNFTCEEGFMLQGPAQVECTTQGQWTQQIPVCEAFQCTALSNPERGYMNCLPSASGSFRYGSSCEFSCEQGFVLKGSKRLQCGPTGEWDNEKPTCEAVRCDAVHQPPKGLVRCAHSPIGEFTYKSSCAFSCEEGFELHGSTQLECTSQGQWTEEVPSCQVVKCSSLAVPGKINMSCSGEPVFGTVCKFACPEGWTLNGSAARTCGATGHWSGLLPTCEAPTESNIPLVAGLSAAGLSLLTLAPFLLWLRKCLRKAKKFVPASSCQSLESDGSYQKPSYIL
Chain of Retinoic acid receptor RXR-alpha (Homo sapiens) (P19793 whole entry, looked up, the tested form may be a part): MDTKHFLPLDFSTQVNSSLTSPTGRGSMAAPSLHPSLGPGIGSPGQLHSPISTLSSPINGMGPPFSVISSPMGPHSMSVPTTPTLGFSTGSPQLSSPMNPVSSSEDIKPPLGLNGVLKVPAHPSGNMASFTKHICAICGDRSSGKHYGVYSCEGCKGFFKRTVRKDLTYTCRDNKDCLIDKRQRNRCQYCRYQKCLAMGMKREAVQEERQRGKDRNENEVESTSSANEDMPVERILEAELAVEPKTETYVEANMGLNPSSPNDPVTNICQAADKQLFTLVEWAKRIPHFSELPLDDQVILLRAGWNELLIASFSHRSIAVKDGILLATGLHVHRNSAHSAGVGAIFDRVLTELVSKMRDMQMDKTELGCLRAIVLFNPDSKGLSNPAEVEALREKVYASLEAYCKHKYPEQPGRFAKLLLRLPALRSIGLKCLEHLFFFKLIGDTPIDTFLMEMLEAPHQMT
Chain of human Retinoid X Receptor beta (RXRb), RXRB (gene 6257) (P28702 whole entry, looked up, the tested form may be a part): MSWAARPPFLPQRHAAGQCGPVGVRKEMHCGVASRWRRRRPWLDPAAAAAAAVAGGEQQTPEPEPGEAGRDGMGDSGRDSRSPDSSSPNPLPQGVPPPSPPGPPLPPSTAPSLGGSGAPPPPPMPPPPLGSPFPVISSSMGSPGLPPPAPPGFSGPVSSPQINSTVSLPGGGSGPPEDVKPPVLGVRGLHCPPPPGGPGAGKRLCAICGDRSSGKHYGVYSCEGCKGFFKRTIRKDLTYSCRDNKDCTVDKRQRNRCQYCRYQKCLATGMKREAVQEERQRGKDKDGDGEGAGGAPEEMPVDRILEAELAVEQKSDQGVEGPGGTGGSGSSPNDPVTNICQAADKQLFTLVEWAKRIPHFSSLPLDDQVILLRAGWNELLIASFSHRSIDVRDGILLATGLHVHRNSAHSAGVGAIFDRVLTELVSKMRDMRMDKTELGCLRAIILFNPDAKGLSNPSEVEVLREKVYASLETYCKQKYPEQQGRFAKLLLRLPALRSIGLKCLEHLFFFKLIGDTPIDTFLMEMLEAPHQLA
Chain of human Thyroid Receptor alpha (THRa1), THRA (gene 7067) (P10827 whole entry, looked up, the tested form may be a part): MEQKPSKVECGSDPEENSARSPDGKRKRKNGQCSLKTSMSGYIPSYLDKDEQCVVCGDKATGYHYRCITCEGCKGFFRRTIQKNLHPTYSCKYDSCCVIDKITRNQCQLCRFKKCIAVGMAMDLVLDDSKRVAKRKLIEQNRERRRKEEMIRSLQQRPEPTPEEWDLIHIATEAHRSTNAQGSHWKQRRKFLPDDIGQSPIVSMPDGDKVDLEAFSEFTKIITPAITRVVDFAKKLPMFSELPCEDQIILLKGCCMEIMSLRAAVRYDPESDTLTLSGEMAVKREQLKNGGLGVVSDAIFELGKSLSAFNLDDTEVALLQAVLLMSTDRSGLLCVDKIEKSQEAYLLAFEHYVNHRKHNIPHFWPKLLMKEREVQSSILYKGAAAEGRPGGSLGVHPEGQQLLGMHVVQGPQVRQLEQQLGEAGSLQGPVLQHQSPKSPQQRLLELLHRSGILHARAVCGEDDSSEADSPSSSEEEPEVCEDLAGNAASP
Chain of human Vitamin D Receptor (VDR), VDR (gene 7421) (P11473 whole entry, looked up, the tested form may be a part): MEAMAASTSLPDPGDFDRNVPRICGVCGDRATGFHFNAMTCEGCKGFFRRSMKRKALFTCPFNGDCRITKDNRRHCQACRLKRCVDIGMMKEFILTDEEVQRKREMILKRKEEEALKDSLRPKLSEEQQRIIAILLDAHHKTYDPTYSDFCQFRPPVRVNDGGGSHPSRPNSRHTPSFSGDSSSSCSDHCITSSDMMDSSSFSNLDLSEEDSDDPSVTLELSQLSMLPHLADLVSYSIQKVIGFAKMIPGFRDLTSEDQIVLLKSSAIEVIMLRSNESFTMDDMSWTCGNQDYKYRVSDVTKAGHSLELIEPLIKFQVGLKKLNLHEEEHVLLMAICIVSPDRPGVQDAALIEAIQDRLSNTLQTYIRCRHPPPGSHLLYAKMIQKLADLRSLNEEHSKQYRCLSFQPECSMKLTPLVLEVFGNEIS

For the molecule `C=CC(F)(F)C(F)(F)C(F)(F)C(F)(F)C(F)(F)C(F)(F)C(F)(F)C(F)(F)F`, the result in experiment [1], in experiment [2], in [3], in experiment [4], in experiment [5] and in experiment [6] was inactive. The result in experiment [7], in experiment [8], in experiment [9], in experiment [10], in experiment [11] and in experiment [12] was inactive. The result in experiment [13] and in [14] was inactive.
As usually defined, the AC50 is the midpoint of the concentration-response curve, whichever way the signal moves. For `CCc1ccc(C(c2ccc(CC)cc2)C(Cl)Cl)cc1`, the outcome in experiment [15], in experiment [2], in experiment [16], in experiment [17], in [3] and in [4] was inactive. Besides, the outcome in experiment [9], in [18], in [12], in experiment [20] and in experiment [14] was inactive. Besides, the concentration at half-maximal activity (AC50) in experiment [5] is 12.9 µM (active); in experiment [6], 10.7 µM (active); in [7] it was 11.8 µM (active); in [10], 12.5 µM (active); in experiment [11], 7.64 µM (active); in experiment [19], 13 µM (active). For the same molecule, the half-maximal activity concentration (AC50) in experiment [13] is 15 µM (active).
Consider `C=CC/C=C/C/C=C/C/C=C/C`, for which the molecule was classed as inactive in experiment [15], in experiment [2], in experiment [17], in experiment [3], in [4] and in experiment [5]. Further, the result in experiment [6], in [7], in experiment [9], in experiment [10], in [11] and in experiment [19] was inactive. Also, the outcome in experiment [12], in experiment [13] and in experiment [14] was inactive. In addition, the AC50 in experiment [16] was 100 µM (active).
Take `CCc1c(Br)c(Br)c(Br)c(Br)c1Br`: the outcome in experiment [1], in experiment [2], in experiment [17], in experiment [3], in experiment [4] and in experiment [5] was inactive. Also, the outcome in experiment [6], in [7], in experiment [8], in experiment [9], in experiment [18] and in [10] was inactive. Further, the result in experiment [11], in experiment [19], in experiment [12], in experiment [13], in [20] and in experiment [14] was inactive. In addition, the AC50 in [16] is 5.94 µM (active).
As for `CC(C)c1ccccc1N`, the outcome in [1] and in experiment [16] was inactive.
`C=C(C)C(=O)OCC(F)(F)C(F)(F)C(F)(F)C(F)(F)C(F)(F)C(F)(F)C(F)(F)F`: the molecule was called inactive in [1], in [16], in experiment [3], in [4], in experiment [5] and in [6]. In addition, the outcome in experiment [7], in [9], in experiment [18], in [10], in experiment [11] and in experiment [12] was inactive. The result in experiment [13], in experiment [20] and in [14] was inactive. The half-maximal activity concentration (AC50) in experiment [11] is 3.2 µM (active).
`CNC(=S)NC`: the result in [1], in experiment [16], in [17] and in experiment [18] was inactive.
In the case of `CCCCNc1ccccc1`, the outcome in [1], in experiment [16], in [17], in [3], in experiment [4] and in experiment [5] was inactive. The outcome in experiment [6], in experiment [7], in [9], in experiment [18], in [10] and in experiment [11] was inactive. Besides, the result in [19], in [12], in [13] and in experiment [14] was inactive.

The values above are taken from PubChem BioAssay (EPA / NIEHS).
